Compounds with a hit are over-represented: about 3.2% of the library has one in this group of screens.
Tau fibril FP = tau fibrillization inhibition (FP); P10636; K18 P301L tau heparin fibrillization, Alexa594 FP, 6 h; Potency, µM (doses to about 57.7 µM), for inactives: at the top dose activity, negative = inhibition, usual class: inhibitors; 0.39% of 280,000 active; AID 1468; also: nearly all actives have a fitted effect of over 55% in size
Target sequence (P10636 561-689 P618L limits assumed): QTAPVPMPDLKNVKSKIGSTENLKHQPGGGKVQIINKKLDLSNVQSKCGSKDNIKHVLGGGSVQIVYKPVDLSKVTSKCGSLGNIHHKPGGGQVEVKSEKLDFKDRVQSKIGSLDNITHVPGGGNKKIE
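Human tau K18 […] P301L fragment, 15 uM unlabeled plus 0.24 uM Alexa 594-labeled tau (final), with compound and 20 uM heparin in 100 mM sodium acetate pH 7; 6 hr at 37 C, then Alexa 594 FP read.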
RGS12 GoLoco inh = RGS12 GoLoco-Gai1 interaction inhibition; 0.44% of 230,000 active; Gai1:RGS12 GoLoco peptide FP, rhodamine, 10 min; Potency, µM (titrated, usually from 61.6 µM), without a hit: top-dose activity, negative = inhibition, most hits filed as inhibitors; active = well fitted inhibition curve with a large enough effect, not every such curve was filed as active; inactive = no such curve, though single readings can be large or run the other way; also: nearly all actives have a fitted effect of over 30% in size
Target sequence (P63096 whole entry, looked up): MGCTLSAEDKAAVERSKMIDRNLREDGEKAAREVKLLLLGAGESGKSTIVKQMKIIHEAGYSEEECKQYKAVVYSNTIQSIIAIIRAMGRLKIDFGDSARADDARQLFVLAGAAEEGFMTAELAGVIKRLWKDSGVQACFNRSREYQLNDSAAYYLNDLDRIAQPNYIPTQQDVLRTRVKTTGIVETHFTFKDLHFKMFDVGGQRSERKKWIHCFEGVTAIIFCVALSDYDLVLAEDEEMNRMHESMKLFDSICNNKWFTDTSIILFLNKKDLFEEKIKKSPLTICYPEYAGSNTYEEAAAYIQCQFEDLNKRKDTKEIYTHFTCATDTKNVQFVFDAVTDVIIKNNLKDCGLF
TRb SRC2 PPI = TRbeta-SRC2 interaction inhibition; AID 1469; TRbeta-SRC2 peptide binding, fluorescence polarization; receptor liganded with 1 µM T3; 0.065% of 280,000 active; Potency, µM (series often up to 106 µM), without a hit: at the top dose activity change, negative = inhibition, actives largely listed as inhibitors;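 also: plate controls were bound peptide for no effect and peptide without receptor for full effect; nearly all actives have a fitted effect of over 50% in size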
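Assay buffer: 20 mM Tris-HCl, 100 mM NaCl, 10% glycerol, 1 mM EDTA, 0.01% NP-40, 1 mM DTT, 1 uM T3, 5% DMSO; TRb LBD 0.6 uM, Texas Red SRC2 20 nM; FP after 5 hr.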
TR SRC2 fluor cs = counter-screen for TRb-SRC2 inhibitors: fluorescence interference; 0.29% of 280,000 active; Potency, µM (doses to about 106 µM), without a hit: at the highest dose fluorescence change, negative = quenching; TRb/SRC2 Texas Red total fluorescence interference; active = well fitted curve in either direction with a large enough effect; inconclusive = small, poorly fitted or top-dose-only effect
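Human TRβ ligand-binding domain (0.6 uM) and Texas Red SRC2 peptide (20 nM) in Tris buffer with 1 uM T3 and 5% DMSO were incubated with pinned compound for 5 hr at ambient temperature. Total fluorescence was computed as S + 2P (555/632 nm).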
Tau ThT inhib = blocks human tau fibril formation measured by thioflavin T; Potency, µM (series often up to 57.4 µM), inactives show at the highest dose activity, negative = inhibition, hits mostly inhibitors; recombinant tau K18 P301L, heparin-induced fibrillization, ThT fluorescence; 2.1% of 270,000 active; P10636; AID 1460; also: nearly all actives have a fitted effect of over 55% in size
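Tau K18 P301L fragment (15 uM unlabeled plus 0.24 uM Alexa 594-labeled) in 100 mM sodium acetate pH 7 with compound, fibrillization induced by 20 uM heparin for 6 hr at 37 C. Thioflavin T (30 uM) added, fluorescence read after 1 hr (ex 450, em 510 nm).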
Tau fluor counter = counter-screen for tau fibril formation inhibitors. tau K18 P301L Alexa594 fluorescence, heparin fibrillization. Potency, µM (top dose mostly 57.7 µM), inactives show top-dose activity change, negative = decrease. 0.93% of 280,000 active. AID 1463; also: nearly all actives have a fitted effect of over 55% in size
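Human tau K18 P301L (15 uM unlabeled, 0.24 uM Alexa 594-labeled) in 100 mM sodium acetate pH 7 with 20 uM heparin, 6 hr at 37 C. ThT 30 uM added, 1 hr ambient; Alexa 594 FP and total fluorescence read at 555/632 nm.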
* marks the source's active call; other numbers are inactive results; ? = inconclusive; . = no result given; [ ] = dose if it differs, or a comment. Unless noted, calls follow the shape of the dose curve; as a rule, active = well fitted curve in the direction sought with a large enough effect; inconclusive = small, poorly fitted or top-dose-only effect, or another doubt; inactive = no such curve, though single readings can be large; an effect the other way counts as inactive or inconclusive. Unless noted, % is scaled to controls: 0 for no effect and ±100 for the full control effect; potency is read from the fitted curve at half-maximal effect.

SMILES	Tau fibril FP	RGS12 GoLoco inh	TRb SRC2 PPI	TR SRC2 fluor cs	Tau ThT inhib	Tau fluor counter
COc1ccc2c(c1O)C(=O)c1ccccc1C2=O	10%	1%	3%	0%	?	-5%
O=C(CCc1ccccc1O)N/N=C/c1ccc(Sc2cccc3cccnc23)o1	?	-1%	3%	-1%	-10%	14µM*[quencher]
CCOc1cc(/C=N/NC(=O)C(N)=O)cc(Br)c1O	-4%	-4%	-6%	-4%	-15%	-3%
COCCNC(=O)CN(C(=O)CCC(=O)Nc1ccccn1)c1ccc(F)c(Cl)c1	7%	.	-1%	-5%	6.3µM*	?
Cc1ccc(N=Nc2c(N)nn3c(C)cc(C)nc23)cc1	0%	1%	-8%	-8%	?	-14%
O=C(Cn1c(=O)n(-c2ccccc2)c(=O)c2ccc(C(=O)NCc3ccc4c(c3)OCO4)cc21)Nc1ccc(F)c(Cl)c1	25µM*	.	2%	0%	6%	-25%
COc1ccc(C2=Nn3c(nnc3-c3cccc(OC)c3OC)SC2)cc1OC	.	.	-1%	-2%	.	.
CCc1nnc(NC(=O)CSc2nc3c(cc2C#N)CCC3)s1	0%	1%	-3%	0%	2µM*	-16%
O=C(O)Cc1cc(I)c(Oc2cc(I)c(O)c(I)c2)c(I)c1	-4%	-5%	-8%	-1%	-9%	-6%
CC(C)NCc1c(O)c(Br)cc2oc3c(c12)CCCC3	1%	5.6µM*	1%	0%	-17%	-11%
Cc1cc(C)cc(NC(=O)Cn2c(=O)n(-c3cc(C)cc(C)c3)c(=O)c3oc4ccccc4c32)c1	-5%	.	5%	-3%	-6%	-7%
CCOC(=O)c1sc(NC(=O)CSc2n[nH]c(-c3ccncc3)n2)c(C#N)c1C	-6%	24%	6%	2%	-18%	-21%
Cc1ccc(-c2nc(N)s[n+]2-c2ccccc2)cc1	-1%	3.5µM*	2%[53 µM]	-1%[53 µM]	3%	6%
N#C/C(=C\c1ccc(Cl)cc1)c1nc(-c2cc3c(ccc4ccccc43)oc2=O)cs1	-5%	.	-3%	-11%	-4%	-6%
Cc1nc2c(-c3ccc(F)cc3)c(C)nn2c(C)c1CCC(=O)Nc1ccccc1	-11%	3%	2%	0%	9%	-8%
CCc1ccc(Nc2cc(C(=O)NCCCN(C)c3ccccc3)c3ccccc3n2)cc1	1%	.	-9%	-4%	-8%	?
Cc1cc(O)c(/C=N/OCc2ccc(Cl)cc2Cl)c(=O)o1	-2%	4%	6%	4%	-7%	-2%
CC(C)(C)c1cc(-c2nc(N)nc(N)n2)cc(C(C)(C)C)c1	28µM*	11%	-1%	-2%	?	-6%
CC1CC=CC2C1C(=O)N(Cc1ccccc1)C2c1ccc(-c2ccc(F)cc2)cc1F (configuration not stated)	.	.	0%	0%	.	.
CN(C)c1ccc(NC(=S)c2ccccn2)cc1	4%	-5%	-4%	0%	3.5µM*	?
O=C(NC1CCCC1)c1ccc2nc(-c3ccco3)c(-c3ccco3)nc2c1	2%	.	1%	-6%	-2%	-2%
Nc1ccc2oc(-c3cccc4ccccc34)nc2c1	7%	9%	-1%	-4%	?	16µM*[quencher]
Cc1ccc(/C(C#N)=C\c2cn(C)c3ccccc23)cc1	9%	8%	-2%	0%	-7%	?
O=C(Nc1cccc(F)c1)C1CCN(S(=O)(=O)c2ccc3[nH]c4c(c3c2)CCCCC4)CC1	-2%	.	4%	-2%	-13%	28µM*[quencher]
O=C1CCCCCN1Sc1ccccc1	?	.	4%	3%	14µM*	-13%
SMILES	Tau fibril FP	RGS12 GoLoco inh	TRb SRC2 PPI	TR SRC2 fluor cs	Tau ThT inhib	Tau fluor counter
CN(C)[C@@H]1C(=O)C(C(=O)NCN2CCCC2)=C(O)[C@@]2(O)C(=O)C3=C(O)c4c(O)cccc4[C@@](C)(O)C3CC12 (some centres not stated)	?	-32%	-18%	?	14µM*	?
CCOC(=O)Cn1cc(C(=O)c2cccs2)c2ccccc21	-8%	1%	-8%	1%	-4%	-16%
O=C(CSc1nnc(SCc2ccc(Cl)cc2)s1)N/N=C/c1c[nH]c2ccccc12	?	-4%	2%[53 µM]	0%[53 µM]	0%	?
CC1=C(C)/C(=N\OC(=O)/C=C/c2ccccc2)C=CC1=O	?	0%	-2%	-5%	13µM*	-21%
O=[N+]([O-])c1ccc(N/N=C/c2c[nH]c3ccccc23)cc1	?	88%	-1%	-5%	3.2µM*	7.9µM*[quencher]
COc1ccc(N2CC3=C(C2=O)C(c2ccc(Br)cc2)NC(=O)N3C)cc1 (configuration not stated)	9%	.	-13%	2%	-3%	-16%
COc1ccccc1OCC(=O)OC/C(O)=C(\C#N)c1nc2ccccc2[nH]1	6%	75%	?	2.5µM*[quencher]	0%	-6%
Cc1nnc(SCc2ccc(Cl)cc2)c2cc3occc3n12	?	.	3%	-1%	?	-25%
COC(=O)c1cc2sc(C)cc2n1Cc1nc(-c2ccc(C)cc2)oc1C	-9%	.	-15%	89µM*[quencher]	?	?
C/C(=N\Nc1cccc2cccnc12)c1ccccn1	2%	11%	-2%	-2%	?	-22%
NC(=O)c1c(NC(NC(=O)c2ccco2)C(=O)c2ccc(Cl)cc2)sc2c1CCCC2 (configuration not stated)	-9%	11%	-17%	-3%	25µM*	?
O=C(O)Cc1sc(N/N=C\c2ccccc2)nc1-c1ccccc1	?	74%	2%[53 µM]	-2%[53 µM]	10µM*	?
NC(=O)c1ccc(N=Nc2c(O)c3ccccc3[nH]c2=O)cc1	?	-73%	-17%	-1%	0.5µM*	-19%
CC[C@H](C)[C@H](NC(=O)[C@H](Cc1ccc(O)cc1)NC(=O)[C@H](Cc1cnc[nH]1)NC(=O)[C@H](CCCNC(=N)N)NC(=O)[C@H](CC(C)C)NC(=O)[C@H](C)NC(=O)[C@H](CO)NC(=O)[C@H](Cc1ccc(O)cc1)NC(=O)[C@H](Cc1ccc(O)cc1)NC(=O)[C@H](CCCNC(=N)N)NC(=O)[C@H](C)NC(=O)[C@H](CCSC)NC(=O)[C@H](CC(=O)O)NC(=O)[C@H](CCC(=O)O)NC(=O)[C@H](C)NC(=O)[C@@H]1CCCN1C(=O)[C@H](C)NC(=O)[C@H](CC(=O)O)NC(=O)[C@H](CCC(=O)O)NC(=O)CNC(=O)[C@@H]1CCCN1C(=O)[C@H](CC(N)=O)NC(=O)[C@H](CC(=O)O)NC(=O)[C@@H]1CCCN1C(=O)[C@H](CCCCN)NC(=O)[C@H](CO)NC(=O)[C@@H]1CCCN1C(=O)[C@@H](N)Cc1ccc(O)cc1)C(=O)N[C@@H](CC(N)=O)C(=O)N[C@@H](CC(C)C)C(=O)N[C@@H](CC(C)C)C(=O)N[C@H](C(=O)N[C@@H](CCCNC(=N)N)C(=O)N1CCC[C@H]1C(=O)N[C@@H](CCCNC(=N)N)C(=O)N[C@@H](Cc1ccc(O)cc1)C(N)=O)[C@@H](C)O	.	.	6%	2%	.	.
CC(=O)c1ccc(NC(=O)c2sc(-n3nc(C)c(Cc4ccccc4)c3C)nc2C)cc1	3%	.	-6%	-1%	-3%	-18%
Cc1ccc(C(=O)N/N=C/c2ccc(-c3ccccc3[N+](=O)[O-])o2)cn1	6%	-4%	?	32µM*[quencher]	7%	4%
C(=N\NC1=Nc2cccc3cccc1c23)/c1cccnc1	13%	58%	5%	-8%	2.8µM*	-26%
COc1ncc2nc(-c3ccccc3)c(=O)n(C[C@H]3CCCO3)c2n1	.	5%	.	.	.	.
CCOC(=O)c1c(NC(=O)COc2ccc(CC)cc2)sc2c1CCCC2	-1%	.	-2%	-7%	-14%	-6%

Bioassay records from PubChem.
